Test in all cases: DAPPL (digital affinity profiling via proximity ligation, sequencing); 10 mM Tris-HCl pH 7.5, 50 mM NaCl, 1 mM DTT, 4% glycerol, room temperature, 30 min; GST-TFs on glutathione beads, 16-mer random dsDNA library, 0.1% formaldehyde crosslink after washing; high values mean tight binding
Common to all, as to conditions: protein: recombinant; tags: N-terminal GST; dsDNA, one strand shown

Experiment [1] concerns the target T1, ERF (Homo sapiens, UniProt P50548 1-548).
T1 sequence: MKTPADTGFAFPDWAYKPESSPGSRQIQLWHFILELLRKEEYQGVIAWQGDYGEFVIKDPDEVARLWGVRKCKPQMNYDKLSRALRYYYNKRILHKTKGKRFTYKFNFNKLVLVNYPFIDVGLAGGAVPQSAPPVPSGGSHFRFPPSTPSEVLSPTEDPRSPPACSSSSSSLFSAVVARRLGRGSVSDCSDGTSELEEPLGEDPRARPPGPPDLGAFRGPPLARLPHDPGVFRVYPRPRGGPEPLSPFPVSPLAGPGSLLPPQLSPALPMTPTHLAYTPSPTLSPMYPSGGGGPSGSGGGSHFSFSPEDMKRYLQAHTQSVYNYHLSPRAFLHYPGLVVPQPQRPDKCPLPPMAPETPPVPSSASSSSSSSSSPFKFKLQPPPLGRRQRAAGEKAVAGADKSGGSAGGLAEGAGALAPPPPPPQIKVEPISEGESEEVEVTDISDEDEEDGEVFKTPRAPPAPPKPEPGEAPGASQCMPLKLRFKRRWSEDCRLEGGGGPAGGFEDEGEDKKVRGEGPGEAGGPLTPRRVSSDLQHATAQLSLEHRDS
In a few lines:
(§1)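 Human transcription factors carrying a GST fusion were produced in yeast, bound to glutathione beads, tagged with DNA barcodes and pooled together with a tag-only sample. Each pool was held with 200 nmole of a random double-stranded 16-mer DNA library in Tris/NaCl/DTT/glycerol buffer for 30 min at room temperature, then washed, crosslinked in 0.1% formaldehyde, proximity-ligated with BsaI/T4 ligase (1 h, 37 °C), PCR-amplified and sequenced on an Illumina NextSeq500. Binding signal is the read frequency of each hexamer for a given factor divided by its frequency in the tag-only sample.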

Experiment [2] concerns the target T2, ETV3L (Homo sapiens, UniProt Q6ZN32 1-361).
T2 sequence: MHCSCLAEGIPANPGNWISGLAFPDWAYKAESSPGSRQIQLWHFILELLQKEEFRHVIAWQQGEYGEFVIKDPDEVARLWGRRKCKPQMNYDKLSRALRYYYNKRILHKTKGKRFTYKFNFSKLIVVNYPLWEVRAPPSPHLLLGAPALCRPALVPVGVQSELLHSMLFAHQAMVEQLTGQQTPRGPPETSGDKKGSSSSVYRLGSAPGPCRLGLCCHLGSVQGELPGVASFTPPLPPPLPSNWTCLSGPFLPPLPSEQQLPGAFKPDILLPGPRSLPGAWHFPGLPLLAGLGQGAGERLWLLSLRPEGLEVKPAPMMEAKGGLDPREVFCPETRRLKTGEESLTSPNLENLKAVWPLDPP
Summed up:
as §1

Experiment [3] has as its target T3, ETS2 (Homo sapiens, UniProt P15036 1-469).
T3 sequence: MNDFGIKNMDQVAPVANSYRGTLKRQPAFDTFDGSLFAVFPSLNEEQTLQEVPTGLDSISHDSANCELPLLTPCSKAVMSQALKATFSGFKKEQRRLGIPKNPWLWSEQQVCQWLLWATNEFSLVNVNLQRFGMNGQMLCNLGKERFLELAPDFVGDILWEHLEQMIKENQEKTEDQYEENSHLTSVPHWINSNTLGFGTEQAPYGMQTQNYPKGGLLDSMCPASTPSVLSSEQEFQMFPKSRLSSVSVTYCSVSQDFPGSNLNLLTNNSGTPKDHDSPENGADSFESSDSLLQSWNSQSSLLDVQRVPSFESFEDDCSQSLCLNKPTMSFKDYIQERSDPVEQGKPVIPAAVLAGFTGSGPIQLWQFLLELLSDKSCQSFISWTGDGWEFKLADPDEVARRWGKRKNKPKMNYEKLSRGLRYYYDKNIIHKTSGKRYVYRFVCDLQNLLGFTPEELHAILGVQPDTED
In a few lines: as §1

Experiment [4] concerns the target T4, SPDEF (Homo sapiens, UniProt O95238 1-335).
T4 sequence: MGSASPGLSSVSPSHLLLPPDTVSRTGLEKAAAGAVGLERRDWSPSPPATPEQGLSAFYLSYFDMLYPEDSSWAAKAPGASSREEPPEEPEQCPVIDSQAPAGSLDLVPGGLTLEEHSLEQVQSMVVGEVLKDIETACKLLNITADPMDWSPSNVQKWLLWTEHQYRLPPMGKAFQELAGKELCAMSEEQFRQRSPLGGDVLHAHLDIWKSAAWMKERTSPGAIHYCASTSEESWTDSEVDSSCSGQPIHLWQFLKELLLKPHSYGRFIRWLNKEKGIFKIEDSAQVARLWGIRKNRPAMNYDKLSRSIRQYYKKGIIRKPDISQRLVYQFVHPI
In a few lines: as §1

Experiment [5] addresses T5, ETV7 (Homo sapiens, UniProt Q9Y603 1-341).
T5 sequence: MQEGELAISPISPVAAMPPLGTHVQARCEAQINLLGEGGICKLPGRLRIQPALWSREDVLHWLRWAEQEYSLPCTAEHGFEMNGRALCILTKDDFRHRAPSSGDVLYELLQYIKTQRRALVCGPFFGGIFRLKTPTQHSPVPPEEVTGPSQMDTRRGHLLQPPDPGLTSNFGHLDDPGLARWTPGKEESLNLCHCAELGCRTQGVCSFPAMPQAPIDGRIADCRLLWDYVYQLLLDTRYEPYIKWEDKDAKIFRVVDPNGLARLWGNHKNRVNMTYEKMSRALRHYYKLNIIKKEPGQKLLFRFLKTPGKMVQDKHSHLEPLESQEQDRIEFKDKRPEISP
Summed up: as §1

Experiment [6] has as its target T6, ELF5 (Homo sapiens, UniProt Q9UKW6-2 1-255).
T6 sequence: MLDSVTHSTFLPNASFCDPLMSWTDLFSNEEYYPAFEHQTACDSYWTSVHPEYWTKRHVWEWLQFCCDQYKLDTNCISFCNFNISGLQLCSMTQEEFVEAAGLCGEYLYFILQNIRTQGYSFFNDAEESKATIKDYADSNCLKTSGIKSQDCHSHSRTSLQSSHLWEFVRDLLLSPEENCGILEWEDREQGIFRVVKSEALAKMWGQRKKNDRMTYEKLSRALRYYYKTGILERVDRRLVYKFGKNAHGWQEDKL
In a few lines:
as §1

Experiment [7] deals with T7, ETV3 (Homo sapiens, UniProt P41162-2 1-143).
T7 sequence: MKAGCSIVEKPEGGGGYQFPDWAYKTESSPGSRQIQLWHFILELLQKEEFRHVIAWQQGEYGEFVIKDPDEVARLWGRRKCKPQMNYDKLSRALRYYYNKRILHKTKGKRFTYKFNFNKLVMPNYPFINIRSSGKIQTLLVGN
Summed up:
as §1

In experiment [8] the target is ETV6 (Homo sapiens, UniProt P41212 1-452). In a few lines:
as §1

Sequence of ETV6 (P41212 whole entry): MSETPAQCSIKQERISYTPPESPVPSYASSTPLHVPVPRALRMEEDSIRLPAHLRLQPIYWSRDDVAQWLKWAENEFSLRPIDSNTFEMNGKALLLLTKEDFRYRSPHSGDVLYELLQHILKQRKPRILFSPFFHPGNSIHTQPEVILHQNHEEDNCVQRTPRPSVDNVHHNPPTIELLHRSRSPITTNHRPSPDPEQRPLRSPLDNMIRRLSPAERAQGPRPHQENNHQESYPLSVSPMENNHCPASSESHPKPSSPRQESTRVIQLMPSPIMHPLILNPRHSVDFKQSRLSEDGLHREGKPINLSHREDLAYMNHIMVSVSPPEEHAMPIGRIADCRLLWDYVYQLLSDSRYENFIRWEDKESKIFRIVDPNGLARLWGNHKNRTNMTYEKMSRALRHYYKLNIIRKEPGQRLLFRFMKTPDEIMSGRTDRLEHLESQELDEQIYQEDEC

On to AACTCA, for which the binding signal is 1.18 fold enrichment (6-mer frequency, TF over GST control) in experiment [1]; 1.18 fold enrichment (6-mer frequency, TF over GST control) in experiment [2]; 1.28 fold enrichment (6-mer frequency, TF over GST control) in experiment [3]; 1.22 fold enrichment (6-mer frequency, TF over GST control) in experiment [4]; 1.2 fold enrichment (6-mer frequency, TF over GST control) in experiment [5]; 1.22 fold enrichment (6-mer frequency, TF over GST control) in experiment [6]. For the same sequence, the binding signal in experiment [7] was 1.26 fold enrichment (6-mer frequency, TF over GST control); in experiment [8], 1.34 fold enrichment (6-mer frequency, TF over GST control).
Regarding TTGGTG, the binding signal in experiment [1] is 1.28 fold enrichment (6-mer frequency, TF over GST control); in experiment [2], 1.25 fold enrichment (6-mer frequency, TF over GST control); in experiment [3] it was 1.32 fold enrichment (6-mer frequency, TF over GST control); in experiment [4] it was 1.33 fold enrichment (6-mer frequency, TF over GST control); in experiment [5] it was 1.15 fold enrichment (6-mer frequency, TF over GST control); in experiment [6], 1.27 fold enrichment (6-mer frequency, TF over GST control). The binding signal is 1.32 fold enrichment (6-mer frequency, TF over GST control) in experiment [7] and 1.18 fold enrichment (6-mer frequency, TF over GST control) in experiment [8].
In the case of ATATCG, the binding signal in experiment [1] is 1.23 fold enrichment (6-mer frequency, TF over GST control); in experiment [2], 1.23 fold enrichment (6-mer frequency, TF over GST control); in experiment [3], 1.17 fold enrichment (6-mer frequency, TF over GST control); in experiment [4] it was 1.26 fold enrichment (6-mer frequency, TF over GST control); in experiment [5], 1.16 fold enrichment (6-mer frequency, TF over GST control); in experiment [6], 1.1 fold enrichment (6-mer frequency, TF over GST control). In addition, the binding signal in experiment [7] was 1.14 fold enrichment (6-mer frequency, TF over GST control); in experiment [8], 1.09 fold enrichment (6-mer frequency, TF over GST control).
Consider AAATCA, for which the binding signal in experiment [1] is 1.23 fold enrichment (6-mer frequency, TF over GST control); in experiment [2], 1.27 fold enrichment (6-mer frequency, TF over GST control); in experiment [3] it was 1.22 fold enrichment (6-mer frequency, TF over GST control); in experiment [4] it was 1.12 fold enrichment (6-mer frequency, TF over GST control); in experiment [5] it was 1.16 fold enrichment (6-mer frequency, TF over GST control); in experiment [6] it was 1.22 fold enrichment (6-mer frequency, TF over GST control). Further, the binding signal is 1.17 fold enrichment (6-mer frequency, TF over GST control) in experiment [7] and 1.21 fold enrichment (6-mer frequency, TF over GST control) in experiment [8].
Regarding CTTTTT, the binding signal in experiment [1] was 1.31 fold enrichment (6-mer frequency, TF over GST control); in experiment [2], 1.35 fold enrichment (6-mer frequency, TF over GST control); in experiment [3], 1.31 fold enrichment (6-mer frequency, TF over GST control); in experiment [4], 1.32 fold enrichment (6-mer frequency, TF over GST control); in experiment [5], 1.37 fold enrichment (6-mer frequency, TF over GST control); in experiment [6], 1.31 fold enrichment (6-mer frequency, TF over GST control). Moreover, the binding signal in experiment [7] is 1.24 fold enrichment (6-mer frequency, TF over GST control); in experiment [8], 1.3 fold enrichment (6-mer frequency, TF over GST control).
On to TAGCCC, for which the binding signal in experiment [1] was 1.18 fold enrichment (6-mer frequency, TF over GST control); in experiment [2], 1.11 fold enrichment (6-mer frequency, TF over GST control); in experiment [3], 1.14 fold enrichment (6-mer frequency, TF over GST control); in experiment [4], 1.3 fold enrichment (6-mer frequency, TF over GST control); in experiment [5], 1.05 fold enrichment (6-mer frequency, TF over GST control); in experiment [6], 1.07 fold enrichment (6-mer frequency, TF over GST control). Besides, the binding signal in experiment [7] is 1.24 fold enrichment (6-mer frequency, TF over GST control); in experiment [8], 1.04 fold enrichment (6-mer frequency, TF over GST control).
For ATTATA, the binding signal in experiment [1] was 1.3 fold enrichment (6-mer frequency, TF over GST control); in experiment [2], 1.33 fold enrichment (6-mer frequency, TF over GST control); in experiment [3] it was 1.37 fold enrichment (6-mer frequency, TF over GST control); in experiment [4] it was 1.23 fold enrichment (6-mer frequency, TF over GST control); in experiment [5] it was 1.37 fold enrichment (6-mer frequency, TF over GST control); in experiment [6], 1.24 fold enrichment (6-mer frequency, TF over GST control). The binding signal in experiment [7] was 1.28 fold enrichment (6-mer frequency, TF over GST control); in experiment [8] it was 1.3 fold enrichment (6-mer frequency, TF over GST control).
For TCTTAG, the binding signal in experiment [1] was 1.21 fold enrichment (6-mer frequency, TF over GST control); in experiment [2] it was 1.35 fold enrichment (6-mer frequency, TF over GST control); in experiment [3], 1.13 fold enrichment (6-mer frequency, TF over GST control); in experiment [4], 1.24 fold enrichment (6-mer frequency, TF over GST control); in experiment [5], 1.18 fold enrichment (6-mer frequency, TF over GST control); in experiment [6], 1.21 fold enrichment (6-mer frequency, TF over GST control). Besides, the binding signal was 1.2 fold enrichment (6-mer frequency, TF over GST control) in experiment [7] and 1.19 fold enrichment (6-mer frequency, TF over GST control) in experiment [8].

Values taken from PMC7862700, “An all-to-all approach to the identification of sequence-specific readers for epigenetic DNA modifications on cytosine”.
